# MRP reversal – compounds reversing MRP-mediated drug resistance; differential viability (reversal), % at 10 µM; 0.04% of 85,000 active; AID 602; H69AR cells + 2 uM doxorubicin, CellTiter-Glo, 72 h;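 active = viability drop by adding the cancer drug above about 55%, with treated viability meeting a 40% cutoff, limit read from the data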;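 also: viability without doxorubicin minus viability with 2 µM doxorubicin for each compound; larger differential means the compound sensitizes cells more to doxorubicin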
# ERa SRC1 inh – blocks coactivator binding to human estrogen receptor alpha; P03372; TR-FRET ER-alpha LBD / SRC-1 peptide, estradiol-bound; inhibition, % at 25.6 µM; 1.7% of 86,000 active; in the data active = inhibition above about 50%;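 also: 0% = receptor plus peptide control and 100% = peptide only without receptor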
# Target sequence (P03372 whole entry, looked up, the tested form may be a part): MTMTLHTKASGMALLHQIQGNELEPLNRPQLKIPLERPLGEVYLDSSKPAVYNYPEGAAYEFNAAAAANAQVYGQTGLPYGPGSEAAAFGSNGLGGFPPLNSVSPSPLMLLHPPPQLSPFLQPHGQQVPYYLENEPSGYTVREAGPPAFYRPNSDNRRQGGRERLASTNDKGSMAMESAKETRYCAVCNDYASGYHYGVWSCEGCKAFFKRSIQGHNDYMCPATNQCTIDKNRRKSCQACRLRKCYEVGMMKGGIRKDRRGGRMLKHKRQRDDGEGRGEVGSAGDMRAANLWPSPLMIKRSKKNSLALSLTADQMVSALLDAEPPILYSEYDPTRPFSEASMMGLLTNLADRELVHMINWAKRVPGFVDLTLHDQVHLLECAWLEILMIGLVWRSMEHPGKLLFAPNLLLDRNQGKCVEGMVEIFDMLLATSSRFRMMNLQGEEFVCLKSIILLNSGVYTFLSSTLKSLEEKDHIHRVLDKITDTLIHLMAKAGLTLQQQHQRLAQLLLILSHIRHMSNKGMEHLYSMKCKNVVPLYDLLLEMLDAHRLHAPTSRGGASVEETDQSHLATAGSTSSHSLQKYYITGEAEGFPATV
# ERa SRC1 pot – enhances coactivator binding to human estrogen receptor alpha. P03372. TR-FRET ERalpha-LBD/SRC-Cy5 coactivator binding, 2 h; 100 = basal binding, no effect. coactivator binding (% of control), % at 25.6 µM. 1.3% of 86,000 active; in the data active = activity above about 200%;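 also: binding measured in presence of low estradiol as agonist stimulus; 0% = peptide alone without receptor and 100% = receptor with peptide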
# MRP1 act – activators of MRP-1. viability increase, % at 10 µM. H69AR cells + doxorubicin, viability rescue, CellTiter-Glo. 0.61% of 140,000 active;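 active = viability gain under doxorubicin at or above a set limit, the compound median plus 3 SD, cut at about 4.7% in these data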;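 also: MRP-1 overexpressing cells given doxorubicin 25 µM after compound pretreatment; 18-22 h compound pretreatment then 72 h with doxorubicin before readout; 0% = doxorubicin-only wells and 100% = vehicle-treated cells without doxorubicin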
# ERb SRC1 inh – blocks coactivator binding to human estrogen receptor beta; Q92731; TR-FRET ER-beta LBD / SRC1-Cy5 peptide binding; receptor agonist-loaded with 1 µM estradiol; inhibition, % at 25.6 µM; 1.3% of 86,000 active;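 active = compounds whose percent inhibition of the receptor-coactivator binding signal exceeds about 50% in the single-dose screen, limit read from the data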;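 also: 0% = receptor plus peptide wells without compound and 100% = peptide-only wells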
# An asterisk follows results filed as active; x = not tested or not shown; [ ] = another dose, or the depositor's remark. Most compounds without a hit are left out; they make up all but 2.7% or so of the library.
SMILES,MRP reversal,ERa SRC1 inh,ERa SRC1 pot,MRP1 act,ERb SRC1 inh
COc1cc(-c2nc3oc4ccccc4c(=O)c3c(=O)n2Cc2ccco2)cc(OC)c1OC,-15,-30,100,-1,-24
CCOc1ccc(N2CSC3=C(C#N)C(c4ccco4)CC(=O)N3C2)cc1 (centres undefined),-11,51*,94,-4,52*
CCOc1cc(N2CCOCC2)c(OCC)cc1NC1=NCCCCC1,-6,44,69,-1,70*[fluorescence artefact?]
FC(F)(F)c1ccc(N2CCOCC2)c(NC2=NCCCCC2)c1,16,-7,98,-2,-6
CCCC(=O)N1CCN(c2nc(CC(C)C)c3c(c2C#N)CCC3)CC1,9,-9,90,-2,-14
O=C(Nc1ncc(Cc2ccc(C(F)(F)F)cc2)s1)c1ccc(-c2cccc([N+](=O)[O-])c2)o1,x,x,x,5.0*,x
Cc1cc(NC(=O)CSc2nc3sc4c(c3c(=O)n2C)CCCC4)no1,-6,65*[fluorescence artefact?],82,-1,48
CCOC(=O)c1cc2sc(C)cc2n1CC(=O)N1CCOCC1,2,-6,85,-3,-12
CCn1cc(-c2cc(C(F)(F)F)n3nc(C(=O)O)cc3n2)c(C)n1,-1,64*[fluorescence artefact?],23,0,75*[fluorescence artefact?]
COc1cc(C(=O)Nc2cccc(-c3nc4cc(C)ccc4o3)c2)cc(OC)c1OC,-2,72*[fluorescence artefact?],252*[fluorescence artefact?],-3,32
COc1ccc(-c2cc(C(F)(F)F)n3ncc(C(=O)NCc4ccco4)c3n2)cc1,-9,59*,159,-5,50*[fluorescence artefact?]
COc1cccc(-c2nc(-c3ccc(NC(=O)c4cccnc4)cc3)no2)c1,-10,-4,203*[fluorescence artefact?],-3,18
COCCn1c(C)cc(C(=O)COC(=O)c2cc3c(s2)CCC3)c1C,3,76*[fluorescence artefact?],50,0,66*
CCNc1nc(NCC)n2c(SC(C(=O)Nc3cc(C)ccc3OC)c3ccccc3)nnc2n1 (centres undefined),x,x,x,-3,x
O=C(c1cc2nc(-c3ccco3)cc(C(F)(F)F)n2n1)N1CCCc2ccccc21,7,14,101,-1,15
CCC(Sc1nc2ccccc2c2nc3ccccc3n12)C(=O)NCc1ccco1 (centres undefined),-5,77*[fluorescence artefact?],247*[fluorescence artefact?],-1,61*[fluorescence artefact?]
C[C@H](NS(=O)(=O)c1ccccc1)C(=O)OCC(=O)NC(=O)Nc1ccc2c(c1)OCCO2,x,x,x,-2,x
Cc1c(C(=O)NNC(=S)Nc2cccc(Cl)c2)nnn1-c1ccccc1,x,x,x,2,x
Cc1ccc(S(=O)(=O)c2c(N)n(Cc3ccco3)c3nc4ccccc4nc23)cc1C,-31,1,220*,-5,3
Cc1ccc(-c2noc(CCC(=O)Nc3ccc(C)cn3)n2)cc1,-12,5,253*,-3,2
COc1ccc2c(C)nc(Nc3nc(C)c(C)c(=O)[nH]3)nc2c1,-12,6,99,-5,13
Cc1ccc(C2Nc3ccc4ccccc4c3C3=C2C(=O)CC(C)(C)C3)o1 (centres undefined),2,2,112,3,1
COc1ccc(/C=N/Nc2ncc(-c3ccccc3)cn2)c(OC)c1,-29,38,422*[fluorescence artefact?],-2,27
CCN1CCc2nc(NC(=O)Cc3ccc4c(c3)OCCO4)sc2C1,0,54*,60,0,19
COc1ccccc1NC(=O)Cn1nnc(-c2ccccc2NC(=O)c2cccs2)n1,-2,-15,339*[fluorescence artefact?],-2,-5
SMILES,MRP reversal,ERa SRC1 inh,ERa SRC1 pot,MRP1 act,ERb SRC1 inh
Cc1ccc2c(c1)c1c3n2CC(=C2C(=O)OC(C)(C)OC2=O)NC3CCC1 (centres undefined),-15,44,82,1,54*[fluorescence artefact?]
O=C(O)c1ccccc1C(=O)NCc1ccccc1,-4,7,101,-3,2
O=C(c1ccco1)N1CCN(C(=O)c2cc(-c3ccccn3)nc3ccc(Cl)cc23)CC1,-14,64*[fluorescence artefact?],44,-2,54*[fluorescence artefact?]
COc1ccc(S(=O)(=O)N(C(C)=O)c2ccc(OC(C)=O)c3ccccc23)cc1[N+](=O)[O-],x,x,x,2,x
Cc1c(C(=O)OC(C)C)sc(N)c1C(=O)OC(C)C,x,x,x,5.4*,x
COc1cccc2sc(=NC(=O)c3ccc(S(=O)(=O)N4CCOCC4)cc3)n(C)c12,0,6,161,x,11
N#CCCN1CCn2c1nc1ccccc12,-8,-10,200*,-3,-9
CNc1nc(OCC(F)(F)F)nc(N2CCN(C34CC5CC(CC(C5)C3)C4)CC2)n1,10,-9,126,x,-10
Cc1ccc2[nH]c(=O)c(-c3nc4ccccn4c3NCc3ccco3)cc2c1,8,53*,115,-7,22
COc1cccc(NC(=O)N(C2CCCCC2)C(C)c2cccs2)c1 (centres undefined),8,-10,106,-4,-7
COc1ccc(OC)c(/C=N/c2oc(-c3ccco3)c(-c3ccco3)c2C#N)c1,-13,62*,41,-2,73*
Cc1cc(C)c(COc2ccc(/C=N/n3c(C)n[nH]c3=S)cc2)c(C)c1,x,x,x,-3,x

# High-throughput results: PubChem BioAssay, several laboratories
